38 compounds from PubChem BioAssay can be followed below.

The structures appear in SMILES notation. A number with no mark means an inactive call. Calls of active or inactive are those of the source.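 Rule for the calls, unless noted: active = compound that reduces growth-factor-driven endothelial tube area in a mixed cell culture, no cutoff stated; inactive = the rest.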 Peptide text beside a SMILES is read from it.

The nature of one experiment: growth inhibition of GSK3B-pretreated HCT116 cells – cell-based, CellTiter-Glo, 0.2 to 20 µM (AID 1117336;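 active = compounds lowering colon cancer cell viability after pretreatment blocking the GSK3B kinase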). The conditions noted are these: HCT116 viability after GSK3B inhibitor, at 20 µM, hits give high values.
As for `CCCC(C(=O)OCCN(CC)CC)(c1ccccc1)c1ccccc1`, the viability decrease is 52.5% (active).
As to `O=C(Nc1ccc([N+](=O)[O-])cc1Cl)c1cc(Cl)ccc1O`, the viability decrease is 99.7% (active).
In the case of `C=CC(N)CCC(=O)O` (stereo unspecified), the viability decrease was -25.5%.
For the compound `CC1(C)O[C@@H]2C[C@H]3[C@@H]4CCC5=CC(=O)CC[C@]5(C)[C@@]4(F)[C@@H](O)C[C@]3(C)[C@]2(C(=O)CCl)O1`, the viability decrease was -39%.
On to `CNC1(C)C2CCC(C2)C1(C)C` (stereo unspecified), for which the viability decrease was -6%.
`NCCS`: the viability decrease is -8.4%.
Consider `OC[C@H]1O[C@@H](O[C@@H]2[C@@H](CO)O[C@](O)(CO)[C@H]2O)[C@H](O)[C@@H](O)[C@H]1O`, for which the viability decrease is -11.1%.
For `Nc1c2c(nc3ccccc13)CCCC2O` (stereo unspecified), the viability decrease was 5.9%.
Consider `CSc1ccc2c(c1)C(N1CCN(C)CC1)Cc1ccccc1S2` (stereo unspecified), for which the viability decrease was 111% (active).
Turning to `Cc1ccc(C(=O)Nc2ccc(S(=O)(=O)O)c3cc(S(=O)(=O)O)cc(S(=O)(=O)O)c23)cc1NC(=O)c1cccc(NC(=O)Nc2cccc(C(=O)Nc3cc(C(=O)Nc4ccc(S(=O)(=O)O)c5cc(S(=O)(=O)O)cc(S(=O)(=O)O)c45)ccc3C)c2)c1`, the viability decrease is -23.9%.
As for `C[N+]1(CCCCC[N+]2(C)CCCC2)CCCC1`, the viability decrease is -7%.
Regarding `CCCCCN(CCCCC)C(=O)C(CCC(=O)O)NC(=O)c1ccc(Cl)c(Cl)c1` (stereo unspecified), the viability decrease was -12.2%.
Consider `NC(=O)NO`, for which the viability decrease is 48.8%.
Still for that read-out and setting: to `CCOC(=O)C(C)(C)Oc1ccc(Cl)cc1` belongs -28.2%; to `CC(=O)OC(C)C[N+](C)(C)C` (stereo unspecified), -1.9%; to `NNc1nncc2ccccc12`, -10.3%.
On to `CCOC(=O)NNc1nncc2ccccc12`, for which the viability decrease was 0.3%.
For the compound `COC(=O)[C@H](Cc1ccccc1)NC(=O)[C@@H](N)CC(=O)O` (H-Asp-Phe-OMe), the viability decrease is -0.5%.
Regarding `COc1ccnc(CS(=O)c2nc3ccc(OC(F)F)cc3[nH]2)c1OC` (stereo unspecified), the viability decrease is 20.6%.
In the case of `COC(=O)[C@@H]1[C@H]2C[C@H]3c4[nH]c5ccccc5c4CCN3C[C@@H]2CC[C@@H]1O`, the viability decrease was -73.5%.
Turning to `CC(=O)Oc1ccccc1C(=O)O`, the viability decrease was -8.9%.
Regarding `Cn1cnc2c1c(=O)[nH]c(=O)n2C`, the viability decrease is 5%.
Still for that read-out and setting: to `O=C(COc1ccc(Cl)cc1)N1CCN(Cc2ccc3c(c2)OCO3)CC1` belongs 54% (active); to `C[n+]1cc2c3c(ccc2c2ccc4cc5c(cc4c21)OCO5)OCO3`, 99.8% (active).
With `CN(C)[C@@H]1C(=O)C(C(N)=O)=C(O)[C@@]2(O)C(=O)C3=C(O)c4c(O)ccc(Cl)c4[C@@H](O)[C@H]3C[C@@H]12`, the viability decrease was -29.7%.
Turning to `Cc1cc(N)c2ccccc2[n+]1CCCCCCCCCC[n+]1c(C)cc(N)c2ccccc21`, the viability decrease is 85.5% (active).
In the case of `C=Cc1c(C)c2cc3[nH]c(cc4nc(cc5nc(cc1[nH]2)C(C)=C5CCC(=O)O)C(CCC(=O)O)=C4C)c(C)c3C=C`, the viability decrease was 37.8%.
With `CCN(CC)C(C)CN1c2ccccc2Sc2ccccc21` (stereo unspecified), the viability decrease is -28.5%.
Consider `NCCCCCC(=O)O`, for which the viability decrease is -23%.
For `CCN(CC)CCNC(=O)c1ccc(NC(C)=O)cc1`, the viability decrease is 23%.
In the case of `CCOC(=O)c1ccc(N)cc1`, the viability decrease was 5.65%.
On to `CNC[C@H](O)c1cccc(O)c1`, for which the viability decrease was -4.6%.
Turning to `O=c1c(O)c(-c2ccc(O)c(O)c2)oc2cc(O)cc(O)c12`, the viability decrease is 81.4% (active).
For `O=C(OCC(O)CO)c1ccccc1Nc1ccnc2cc(Cl)ccc12` (stereo unspecified), the viability decrease is 53.3% (active).
Consider `CC(=O)O[C@]1(C(C)=O)CC[C@H]2[C@@H]3C=C(Cl)C4=CC(=O)[C@@H]5C[C@@H]5[C@]4(C)[C@H]3CC[C@@]21C`, for which the viability decrease was 16%.
As to `C[C@H]1O[C@@H](n2cc(F)c(=O)[nH]c2=O)[C@H](O)[C@@H]1O`, the viability decrease is 29.5%.
Turning to `CC1(C)NC(=O)N(c2ccc([N+](=O)[O-])c(C(F)(F)F)c2)C1=O`, the viability decrease was -16.7%.
On the same count and under the same terms, then `C[N+](C)(C)CCCCCC[N+](C)(C)C`, with 10.7%.

The nature of the next experiment: inhibition of endothelial tube formation, primary screen, imaging, VEGF stimulated, CD31 staining, tube area, NPC library (AID 1117340). Particulars: VEGF-stimulated ADSC/ECFC co-culture, at 10 µM, hits give high values.
With `CCCC(C(=O)OCCN(CC)CC)(c1ccccc1)c1ccccc1`, the tube area decrease is 9.6%.
Same read-out and setting: to `O=C(Nc1ccc([N+](=O)[O-])cc1Cl)c1cc(Cl)ccc1O` belongs 103% (active); to `C=CC(N)CCC(=O)O` (stereo unspecified), -14.9%; to `CC1(C)O[C@@H]2C[C@H]3[C@@H]4CCC5=CC(=O)CC[C@]5(C)[C@@]4(F)[C@@H](O)C[C@]3(C)[C@]2(C(=O)CCl)O1`, 10.2%.
As for `CNC1(C)C2CCC(C2)C1(C)C` (stereo unspecified), the tube area decrease was -1.8%.
Regarding `NCCS`, the tube area decrease is -3.5%.
Regarding `OC[C@H]1O[C@@H](O[C@@H]2[C@@H](CO)O[C@](O)(CO)[C@H]2O)[C@H](O)[C@@H](O)[C@H]1O`, the tube area decrease is -2.5%.
As to `Nc1c2c(nc3ccccc13)CCCC2O` (stereo unspecified), the tube area decrease is 16.1%.
`CSc1ccc2c(c1)C(N1CCN(C)CC1)Cc1ccccc1S2` (stereo unspecified): the tube area decrease is 61.8% (active).
Still for that read-out and setting: then `Cc1ccc(C(=O)Nc2ccc(S(=O)(=O)O)c3cc(S(=O)(=O)O)cc(S(=O)(=O)O)c23)cc1NC(=O)c1cccc(NC(=O)Nc2cccc(C(=O)Nc3cc(C(=O)Nc4ccc(S(=O)(=O)O)c5cc(S(=O)(=O)O)cc(S(=O)(=O)O)c45)ccc3C)c2)c1`, with 6%.
On to `C[N+]1(CCCCC[N+]2(C)CCCC2)CCCC1`, for which the tube area decrease was -11.3%.
For `CCCCCN(CCCCC)C(=O)C(CCC(=O)O)NC(=O)c1ccc(Cl)c(Cl)c1` (stereo unspecified), the tube area decrease is 4.7%.
Consider `NC(=O)NO`, for which the tube area decrease is 4.9%.
The same measure, in the same setting: to `CCOC(=O)C(C)(C)Oc1ccc(Cl)cc1` belongs -5.8%; to `CC(=O)OC(C)C[N+](C)(C)C` (stereo unspecified), 4.4%; to `NNc1nncc2ccccc12`, 5.9%.
On to `CCOC(=O)NNc1nncc2ccccc12`, for which the tube area decrease is -6.6%.
For `COC(=O)[C@H](Cc1ccccc1)NC(=O)[C@@H](N)CC(=O)O` (H-Asp-Phe-OMe), the tube area decrease was 6.5%.
Turning to `COc1ccnc(CS(=O)c2nc3ccc(OC(F)F)cc3[nH]2)c1OC` (stereo unspecified), the tube area decrease is -16.8%.
Consider `COC(=O)[C@@H]1[C@H]2C[C@H]3c4[nH]c5ccccc5c4CCN3C[C@@H]2CC[C@@H]1O`, for which the tube area decrease was 10.7%.
As to `CC(=O)Oc1ccccc1C(=O)O`, the tube area decrease is 9.2%.
Take `Cn1cnc2c1c(=O)[nH]c(=O)n2C`: the tube area decrease is 15.1%.
Take `O=C(COc1ccc(Cl)cc1)N1CCN(Cc2ccc3c(c2)OCO3)CC1`: the tube area decrease is 3.4%.
`C[n+]1cc2c3c(ccc2c2ccc4cc5c(cc4c21)OCO5)OCO3`: the tube area decrease was 104% (active).
Take `CN(C)[C@@H]1C(=O)C(C(N)=O)=C(O)[C@@]2(O)C(=O)C3=C(O)c4c(O)ccc(Cl)c4[C@@H](O)[C@H]3C[C@@H]12`: the tube area decrease is 17.3%.
Consider `Cc1cc(N)c2ccccc2[n+]1CCCCCCCCCC[n+]1c(C)cc(N)c2ccccc21`, for which the tube area decrease was 106% (active).
For the compound `C=Cc1c(C)c2cc3[nH]c(cc4nc(cc5nc(cc1[nH]2)C(C)=C5CCC(=O)O)C(CCC(=O)O)=C4C)c(C)c3C=C`, the tube area decrease was -597%.
As to `CCN(CC)C(C)CN1c2ccccc2Sc2ccccc21` (stereo unspecified), the tube area decrease is 25%.
As to `NCCCCCC(=O)O`, the tube area decrease is 15.9%.
As for `CCN(CC)CCNC(=O)c1ccc(NC(C)=O)cc1`, the tube area decrease was 23.1%.
As for `CCOC(=O)c1ccc(N)cc1`, the tube area decrease was 4%.
Turning to `CNC[C@H](O)c1cccc(O)c1`, the tube area decrease is -2.9%.
On to `O=c1c(O)c(-c2ccc(O)c(O)c2)oc2cc(O)cc(O)c12`, for which the tube area decrease is 42.7% (active).
Consider `O=C(OCC(O)CO)c1ccccc1Nc1ccnc2cc(Cl)ccc12` (stereo unspecified), for which the tube area decrease is -3.6%.
Same read-out and setting: to `CC(=O)O[C@]1(C(C)=O)CC[C@H]2[C@@H]3C=C(Cl)C4=CC(=O)[C@@H]5C[C@@H]5[C@]4(C)[C@H]3CC[C@@]21C` belongs 10.1%.
Turning to `C[C@H]1O[C@@H](n2cc(F)c(=O)[nH]c2=O)[C@H](O)[C@@H]1O`, the tube area decrease is 22.2%.
Turning to `CC1(C)NC(=O)N(c2ccc([N+](=O)[O-])c(C(F)(F)F)c2)C1=O`, the tube area decrease was 6.9%.
On the same count and under the same terms, to `C[N+](C)(C)CCCCCC[N+](C)(C)C` belongs -10.2%.
